Reference: PubChem BioAssay (EPA / NIEHS)
Values joined by “and” are separate entries in the source; they are usually repeats but may differ in a detail not shown here. Identical values can stand only once. Inconclusive results are not listed. Where a structure was tested more than once in an assay, its records may differ in their call. Active and inactive are the calls of the source. How the source made its calls: active means hit-call score of the fitted dose curve at least 0.9, where 1 is the maximum; inconclusive means response in the unintended direction; inactive means score below 0.9.

Legend:
[1] = ATG_XTT_Cytotoxicity: Cytotoxicity Assessment in the Attagene TRANS-FACTORIAL HepG2 Assay (AID 2283584);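 on AC50: cells exposed to compound for 24 h before reading; active means loss of viability signal versus DMSO baseline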
In short: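 Viability endpoint from XTT after 24 h chemical exposure of reporter-transfected human HepG2 liver cells; signal loss fitted relative to DMSO negative control.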

[2] = TOX21_p53_BLA_p2_viability: Viability Assessment in the Tox21 HCT-116 p53 Agonism Beta-lactamase Assay, Phase 2 (AID 2283591);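 further: compound exposure lasted 16 h at 37 °C; actives lower the ATP signal meaning cytotoxicity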
In short: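 Cytotoxicity readout: CellTiter-Glo ATP luminescence, 30 min at room temperature, after the beta-lactamase read. Cells were HCT116 exposed 16 h at 37C to compounds pin-transferred at 217-fold dilution from DMSO stocks.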

[3] = target: Cellular tumor antigen p53 (Homo sapiens) (UniProt P04637); test: TOX21_p53_BLA_p2_ratio: Tox21 HCT-116 p53 Agonism Beta-lactamase Assay, Ratio, Phase 2 (AID 2283592)
In short: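 Gain-of-signal p53 agonism was scored from the beta-lactamase FRET ratio (460/530 nm, 405 nm excitation) in HCT116 cells treated 16 h at 37C, 5% CO2, with DMSO serving as negative control and baseline.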

[4] = TOX21_p53_BLA_p3_viability: Viability Assessment in the Tox21 HCT-116 p53 Agonism Beta-lactamase Assay, Phase 3 (AID 2283593);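 further: cells exposed to compound for 16 h before reading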
In short: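 Cellular ATP was quantified by CellTiter-Glo luminescence, read after 30 min at room temperature. Beforehand, HCT116 cells (4000/well) received compound 5 h post-seeding, 217-fold diluted from DMSO, then incubated 16 h at 37C.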

[5] = target: Cellular tumor antigen p53 (Homo sapiens) (UniProt P04637); test: TOX21_p53_BLA_p3_ratio: Tox21 HCT-116 p53 Agonism Beta-lactamase Assay, Ratio, Phase 3 (AID 2283596)
In short: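 HCT116 p53-bla cells (4000/well) given compound in DMSO (217-fold dilution) after 5 h, incubated 16 h at 37C. CCF4-AM substrate 2 h at room temperature; 460/530 nm emission ratio, gain fitted against DMSO.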

[6] = TOX21_p53_BLA_p4_viability: Viability Assessment in the Tox21 HCT-116 p53 Agonism Beta-lactamase Assay, Phase 4 (AID 2283597);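 further: hits lower the luminescence signal meaning cytotoxicity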
In short: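 Following a 16 h exposure at 37C, the treated HCT116 wells were first read for the FRET ratio. They were then lysed with CellTiter-Glo, and ATP luminescence was recorded after 30 min at room temperature.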

[7] = target: Cellular tumor antigen p53 (Homo sapiens) (UniProt P04637); test: TOX21_p53_BLA_p5_ratio: Tox21 HCT-116 p53 Agonism Beta-lactamase Assay, Ratio, Phase 5 (AID 2283599)
In short: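 Beta-lactamase reporter ratio (blue 460 nm over green 530 nm, 405 nm excitation) after 2 h CCF4-AM loading, in HCT-116 cells exposed 16 h at 37 C to compounds pinned at 217-fold dilution. Increases relative to DMSO baseline scored.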

[8] = TOX21_p53_BLA_p5_viability: Viability Assessment in the Tox21 HCT-116 p53 Agonism Beta-lactamase Assay, Phase 5 (AID 2283600)
In short: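 After the 460/530 nm beta-lactamase measurement, the wells received an ATP-detection luciferase reagent; signal was read 30 min later at RT. Compound treatment lasted 16 h on cells pre-incubated 5 h post-seeding.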

[9] = target: Cellular tumor antigen p53 (Homo sapiens) (UniProt P04637); test: TOX21_p53_BLA_p4_ratio: Tox21 HCT-116 p53 Agonism Beta-lactamase Assay, Ratio, Phase 4 (AID 2283601)
In short: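 Signal is the blue/green (460nm/530nm) ratio of cleaved versus uncleaved CCF4-AM substrate, read after 2 h substrate loading. Cells were HCT116 carrying the p53-responsive beta-lactamase reporter, dosed 16 h at 37C, 5% CO2; CellTiter-Glo measured in parallel.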

Measured: AC50

Cellular tumor antigen p53 (Homo sapiens), sequence (P04637 whole entry, looked up): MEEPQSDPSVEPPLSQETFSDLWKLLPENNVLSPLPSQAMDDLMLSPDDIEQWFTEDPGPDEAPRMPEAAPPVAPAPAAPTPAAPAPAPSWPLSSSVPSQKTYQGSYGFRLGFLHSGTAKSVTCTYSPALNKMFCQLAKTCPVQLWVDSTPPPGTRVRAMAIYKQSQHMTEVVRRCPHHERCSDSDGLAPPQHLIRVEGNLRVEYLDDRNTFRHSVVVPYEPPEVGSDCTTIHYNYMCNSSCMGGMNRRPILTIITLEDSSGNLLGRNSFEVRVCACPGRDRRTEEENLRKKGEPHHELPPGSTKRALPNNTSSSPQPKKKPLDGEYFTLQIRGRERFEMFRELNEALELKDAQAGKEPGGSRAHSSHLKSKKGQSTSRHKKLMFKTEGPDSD

CN(C)c1ccc(N=O)cc1
inactive: [1] | [3] | [5] | [9]
active: [2] 70.1 µM and 70.5 µM | [3] 75.7 µM | [4] 88.2 µM and 80.8 µM | [6] 70.4 µM and 69.5 µM | [7] 83.8 µM and 86.6 µM | [8] 74.2 µM and 79.4 µM | [9] 86.9 µM

[F][Sn]([c]1ccccc1)([c]1ccccc1)[c]1ccccc1
active: [1] 1.35 µM | [2] 1.6 µM | [3] 10.1 µM | [4] 13.3 µM | [5] 13.5 µM | [6] 3.96 µM | [7] 18.3 µM | [8] 13.2 µM | [9] 12 µM

COC(=O)c1cc(Oc2ccc(Cl)cc2Cl)ccc1[N+](=O)[O-]
inactive: all assays above

[Cl][Sn]([c]1ccccc1)([c]1ccccc1)[c]1ccccc1
active: [1] 1.73 µM and 986 nM

ClCc1ccccc1CCl
inactive: [1]

C[CH2][Hg][S]c1ccccc1C(=O)O
inactive: [1] | [3]
active: [2] 32 µM and 18.4 µM | [3] 2.74 µM | [4] 46.1 µM and 6.74 µM | [5] 221 nM and 970 nM | [6] 41.7 µM and 5.78 µM | [8] 46.1 µM and 7.05 µM | [9] 46.1 µM and 34.6 µM

O=C(O)CC(O)(CC(=O)O)C(=O)O
inactive: all assays above

Cc1cc(Cl)ccc1OCCCC(=O)O
inactive: all assays above

Cc1cc(-c2cc(C)c(N)c(C)c2)cc(C)c1N
inactive: all assays above

C=C(C)C(=O)OCCCCOC(=O)C(=C)C
inactive: [1]

CCOC(=O)OC1=C(c2cc(C)ccc2C)C(=O)NC12CCC(OC)CC2 (configuration not stated)
active: [3] 46.1 µM | [5] 52.6 µM | [7] 26.3 µM | [9] 54.7 µM
inactive: all other assays above

COC(=O)Nc1cccc(OC(=O)Nc2cccc(C)c2)c1
not listed: [7] | [9]
inactive: all other assays above

CCC[CH2][Sn]([CH2]CCC)([CH2]CCC)[CH2]CCC
inactive: [3]
active: [1] 33.9 µM | [2] 30.1 µM | [4] 20.2 µM | [5] 29.6 µM | [6] 42.2 µM | [7] 44.3 µM | [8] 41 µM | [9] 68.7 µM

O=C(NC(=O)c1c(F)cccc1F)Nc1cc(Cl)c(Oc2ncc(C(F)(F)F)cc2Cl)c(Cl)c1
active: [3] 6.18 µM | [6] 4.06 µM | [7] 13.7 µM | [9] 15.6 µM
inactive: all other assays above

CC1(C)[C@H](/C=C2\CCSC2=O)[C@@H]1C(=O)OCc1coc(Cc2ccccc2)c1
active: [9] 69.3 µM
inactive: all other assays above

O=[N+]([O-])c1cccc2ccccc12
not listed: [8]
inactive: all other assays above

CCOc1ccc(N)cc1
inactive: all assays above

Cc1cc(SCc2sc(-c3ccc(C(F)(F)F)c(F)c3)nc2C)ccc1OCC(=O)O
active: [2] 15.2 µM | [3] 54.1 µM | [4] 35.3 µM | [5] 48.2 µM | [6] 11.9 µM | [7] 70.2 µM | [8] 40.6 µM | [9] 54.2 µM
inactive: [1]

Cc1cccc(C)c1NC(=O)CN1CCCC1=O
inactive: all assays above

CC(C)[C@@H](Nc1ccc(C(F)(F)F)cc1Cl)C(=O)OC(C#N)c1cccc(Oc2ccccc2)c1 (some centres not stated)
not listed: [9]
inactive: all other assays above

O=c1oc2ccccc2c(O)c1C(CC(O)c1ccc(-c2ccc(Br)cc2)cc1)c1ccccc1 (configuration not stated)
inactive: [1] | [2] | [3] | [4] | [6] | [8] | [9]
active: [2] 6.09 µM | [4] 15.2 µM | [5] 43.4 µM and 22.3 µM | [6] 10.4 µM | [8] 19.3 µM | [9] 20.4 µM

O=c1[nH]c2ccccc2n1C1CCN(CCCC(c2ccc(F)cc2)c2ccc(F)cc2)CC1
active: [1] 18.1 µM | [2] 13.8 µM and 30.1 µM | [3] 39.4 µM | [4] 67.5 µM and 35.3 µM | [5] 83.6 µM and 43.4 µM | [6] 14.6 µM and 11.3 µM | [7] 84.6 µM and 43.2 µM | [8] 75.5 µM and 31.9 µM | [9] 19.8 µM
inactive: [3] | [9]

CCOP(=O)(OCC)OC(=CCl)c1ccc(Cl)cc1Cl
inactive: all assays above
